Assay results taken from paper PMC5540273 (PLoS ONE, 2017).
“And” between values parts separate entries of the source, which are not always exact repeats. Equal values may be shown once. Read-outs that look alike come from different tables or passages of the source.

Assays:
SRMS = conditions: concentration: 1 μM, replicates: in singlicate, n = 1
SRPK1 = conditions: concentration: 1 μM, replicates: in singlicate, n = 1
SRPK2 = conditions: concentration: 1 μM, replicates: in singlicate, n = 1
SRPK3 = conditions: concentration: 1 μM, replicates: in singlicate, n = 1
STK16 = conditions: concentration: 1 μM, replicates: in singlicate, n = 1
STK33 = conditions: concentration: 1 μM, replicates: in singlicate, n = 1
STK36 = conditions: concentration: 1 μM, replicates: in singlicate, n = 1
STK39 = conditions: concentration: 1 μM, replicates: in singlicate, n = 1
SYK = conditions: concentration: 1 μM, replicates: in singlicate, n = 1
TAK1 = test system: T1, TAK1; conditions: concentration: 1 μM, replicates: in singlicate, n = 1
T1 construct: gene MAP3K7

TAOK2 = conditions: concentration: 1 μM, replicates: in singlicate, n = 1
TAOK3 = conditions: concentration: 1 μM, replicates: in singlicate, n = 1
TBK1 = conditions: concentration: 1 μM, replicates: in singlicate, n = 1
TESK1 = conditions: concentration: 1 μM, replicates: in singlicate, n = 1
TGFBR1 = conditions: n = 1
STK35 = conditions: concentration: 1 μM, replicates: in singlicate; n = 1
SgK110 = conditions: concentration: 1 μM, replicates: in singlicate; n = 1
TAOK1 = conditions: concentration: 1 μM, replicates: in singlicate; n = 1
TEC = conditions: concentration: 1 μM, replicates: in singlicate; n = 1
TGFBR2 = conditions: concentration: 1 μM, replicates: in singlicate; n = 1
[1] = concentration: 1 μM, replicates: in singlicate
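Also: KINOMEscan kinase panel screen.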

COc1ccc(-c2nc3n(c2-c2ccncc2)CCC3)cc1 [SKF-104493]
%Inh (SRMS; 1 µM): 12% and 13%
%Inh (SRPK1; 1 µM): 0% and 1%
%Inh (SRPK2; 1 µM): 16% and 0%
%Inh (SRPK3; 1 µM): 35% and 0%
%Inh (STK16; 1 µM): 21% and 9%
%Inh (STK33; 1 µM): 0% and 8%
%Inh (STK36; 1 µM): 35% and 43%
%Inh (STK39; 1 µM): 0% and 16%
%Inh (SYK; 1 µM): 1% and 48%
%Inh (TAK1; 1 µM): 0% and 31%
%Inh (TAOK2; 1 µM): 26% and 10%
%Inh (TAOK3; 1 µM): 5% and 0%
%Inh (TBK1; 1 µM): 13% and 17%
%Inh (TESK1; 1 µM): 1% and 24%
%Inh (TGFBR1; concentration: 1 μM, replicates: in singlicate, 1 µM): 37% and 31%

FC(F)(F)c1ccc(-c2cc(-c3c[nH]nc3-c3ccccn3)ccn2)cc1 [GW599550]
%Inh (TGFBR1; 1 µM): 88%

Clc1ccc(-c2cc(-c3c[nH]nc3-c3ccccn3)ccn2)cc1 [GW681251]
%Inh (TGFBR1; 1 µM): 79%

CCc1nc(-c2cccc(C)c2)c(-c2ccnc(NC(=O)c3ccccc3)c2)s1
%Inh (SRMS): 0%
%Inh (SRPK1): 0%
%Inh (SRPK2): 0%
%Inh (SRPK3): 0%
%Inh (STK16): 6%
%Inh (STK33): 12%
%Inh (STK35): 0%
%Inh (STK39): 0%
%Inh (SYK): 0%
%Inh (SgK110): 18%
%Inh (TAK1): 35%
%Inh (TAOK1): 0%
%Inh (TAOK2): 0%
%Inh (TAOK3): 0%
%Inh (TBK1): 10%
%Inh (TEC): 18%
%Inh (TESK1): 0%
%Inh (TGFBR1; [1]): 32%
%Inh (TGFBR2): 0%

NC(=O)c1sc(-n2cnc3ccccc32)cc1OCc1ccccc1F [GSK1024306]
%Inh (SRMS): 0%
%Inh (SRPK1): 50%
%Inh (SRPK2): 0%
%Inh (SRPK3): 16%
%Inh (STK16): 0%
%Inh (STK33): 0%
%Inh (STK35): 0%
%Inh (STK36): 0%
%Inh (STK39): 4%
%Inh (SYK): 7%
%Inh (SgK110): 0%
%Inh (TAK1): 0%
%Inh (TAOK1): 0%
%Inh (TAOK2): 0%
%Inh (TAOK3): 0%
%Inh (TBK1): 0%
%Inh (TEC): 22%
%Inh (TESK1): 24%
%Inh (TGFBR1; [1]): 5%
%Inh (TGFBR2): 0%

Nc1nccc2scc(-c3ccc4c(c3)CCN4C(=O)Cc3cc(F)ccc3F)c12 [GSK2587663]
%Inh (SRMS): 0%
%Inh (SRPK1): 8%
%Inh (SRPK2): 0%
%Inh (SRPK3): 0%
%Inh (STK16): 11%
%Inh (STK33): 0%
%Inh (STK35): 0%
%Inh (STK36): 0%
%Inh (STK39): 6%
%Inh (SYK): 22%
%Inh (SgK110): 0%
%Inh (TAK1): 0%
%Inh (TAOK1): 0%
%Inh (TAOK2): 0%
%Inh (TAOK3): 0%
%Inh (TBK1): 6%
%Inh (TEC): 0%
%Inh (TESK1): 18%
%Inh (TGFBR1; [1]): 19%
%Inh (TGFBR2): 0%

Cn1ccc2ncnc(Nc3ccc(Oc4cccc(Cl)c4)c(Cl)c3)c21
%Inh (SRMS): 0%
%Inh (SRPK1): 20%
%Inh (SRPK2): 0%
%Inh (SRPK3): 0%
%Inh (STK16): 0%
%Inh (STK33): 26%
%Inh (STK35): 0%
%Inh (STK36): 6%
%Inh (STK39): 0%
%Inh (SYK): 4%
%Inh (SgK110): 11%
%Inh (TAK1): 25%
%Inh (TAOK1): 0%
%Inh (TAOK2): 0%
%Inh (TAOK3): 0%
%Inh (TBK1): 28%
%Inh (TEC): 96.7%
%Inh (TESK1): 13%
%Inh (TGFBR1; [1]): 4%
%Inh (TGFBR2): 0%
